Source: PubChem BioAssay (NCI)
The panel holds about 79,000 compounds, 15% with a hit somewhere; the sample as a whole holds those more often. Rule as the data show it: active = growth inhibition above about 70%; inactive = the rest.

Assays:
[1] = NCI Yeast Anticancer Drug Screen. Data for the rad50 strain (AID 155);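 also: 0% = growth of vehicle-only cultures of the same strain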; details: S. cerevisiae rad50 strain growth inhibition; at 50.0 µM; active compounds read high
Outline: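 Relative growth inhibition (compound vs vehicle) was measured in yeast with a defined repair-gene alteration.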

[2] = NCI Yeast Anticancer Drug Screen. Data for the mec2-1 strain (AID 157); details: S. cerevisiae mec2-1 strain, at 50.0 µM, active compounds read high
Outline: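 Cells of the genetically defined mec2-1 yeast strain are incubated with test compound. Inhibition of growth is calculated against vehicle-treated controls.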

[3] = NCI Yeast Anticancer Drug Screen. Data for the sgs1 mgt1 strain (AID 161);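 also: 0% = growth of cultures given vehicle only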; details: S. cerevisiae sgs1 mgt1 strain, at 50.0 µM, active compounds read high
Outline: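 Test agents were incubated with a DNA-repair-mutant yeast strain. Growth was then read and compared against vehicle-treated controls.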

[4] = NCI Yeast Anticancer Drug Screen. Data for the cln2 rad14 strain (AID 165);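 also: 0% = growth equal to vehicle treated cultures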; details: S. cerevisiae cln2 rad14 strain, at 50.0 µM, active compounds read high
Outline: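 The screen exposed genetically defined yeast (cln2 rad14) to test compounds and scored growth inhibition relative to vehicle-treated controls.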

[5] = NCI Yeast Anticancer Drug Screen. Data for the bub3 strain (AID 167); details: S. cerevisiae bub3 mutant strain, at 50.0 µM, active compounds read high
Outline: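 Screening used yeast with an engineered genetic alteration affecting cell cycle control. Compound-exposed cultures were compared with vehicle cultures, and reduced growth was taken as inhibition.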

[6] = NCI Yeast Anticancer Drug Screen. Data for the mlh1 rad18 strain (AID 175); details: S. cerevisiae mlh1 rad18 strain growth inhibition; at 50.0 µM; active compounds read high
Outline: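 Compound-treated yeast growth, normalised to vehicle controls. Strain bears defined DNA repair mutations.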

Measured: growth inhibition

CC(=O)n1cc(CC(C)O)c(=O)[nH]c1=O (stereo not given)
inactive: [1] -2.45% | [2] -21% | [3] -16.2% | [4] 4.85% | [5] -13.2% | [6] -28.1%

CCCCN=C=NCCC[N+](C)(C)C
inactive: [1] 0.4% | [2] 7.2% | [3] 0.9% | [4] 10% | [5] 2.8% | [6] 8.2%

O=C1COC(=O)/C1=C/c1ccccc1
inactive: [1] -0.4% | [2] -7.85% | [3] -4.75% | [4] 2.3% | [5] -15.8% | [6] -1.05%

CN(C)CCOC(=O)COc1ccc(Cl)cc1
inactive: [1] -10.2% | [2] 26.6% | [3] 9.9% | [4] 38% | [5] 28.9% | [6] 21.4%

COc1ccc2c3c([nH]c2c1)[C@H]1C[C@H]2[C@H](C[C@@H](O)[C@H](OC)[C@H]2C(=O)O)CN1CC3
inactive: [1] 26.3% | [2] 21% | [3] -18.9% | [4] 1.85% | [5] 23.6% | [6] 30.4%

COc1ccc(N=C2[Se]C(=NC(=O)c3ccccc3)N(c3ccc(OC)cc3)C2=Nc2ccc(OC)cc2)cc1
inactive: [1] 13.1% | [2] -25.5% | [3] -22.2% | [4] -36% | [5] 1.3% | [6] -7.95%

c1csc(-c2sc(-c3ccsc3)cc2Cc2ccsc2)c1
inactive: [1] -23.1% | [2] -20.1% | [3] -32.9% | [4] -14.4% | [5] -26.6% | [6] -23.3%

CNC(=O)C(C)Oc1ccc(OCC2CCCCC2)cc1 (stereo not given)
inactive: [1] -0.8% | [2] -44.2% | [3] -14.4% | [4] -35.5% | [5] -46.9% | [6] -55.6%

CC1=Nc2ccccc2NC2(C1)C(C1COC(C)(C)O1)OC1OC(C)(C)OC12 (stereo not given)
inactive: [1] 9.95% | [2] 13.8% | [3] 20.3% | [4] 21.5% | [5] 2.1% | [6] 17.9%

CC(O)C1(O)C(O)CC(OC2c3cc4c(c(O)c3[C@@H]3C[C@@]2(C)OC32C=c3cc[nH]c3=N2)C(=O)c2cccc(O)c2C4=O)OC1C (stereo not given in full)
inactive: [1] 63.5% | [2] 41.1% | [3] 60% | [4] 50.4% | [5] 52% | [6] 67.6%

CC(C)C(O)C(=O)C(O)C(C)C (stereo not given)
inactive: [1] -13.4% | [2] -8.2% | [3] 4.5% | [4] 15.7% | [5] 3.4% | [6] -10.9%

CC(=O)CC(=O)CC(C)C.CC(=O)CC(=O)CC(C)C.[Cu]
inactive: [1] 17.2% | [2] 17.5% | [3] 6.25% | [4] -16.1% | [5] -3.2% | [6] 37.7%

CCCCCC(=O)C(C)(c1nc2nnc(NC(=O)Nc3ccc(Cl)cc3)n2[nH]c1=O)c1nc2nnc(NC(=O)Nc3ccc(Cl)cc3)n2[nH]c1=O
inactive: [1] -42.8% | [2] -21.6% | [3] -24.3% | [4] -45% | [5] -38.8% | [6] -32.5%

O=[N+]([O-])c1ccc(C=NCCO)cc1
inactive: [1] 8.75% | [2] 8.55% | [3] 3.7% | [4] -1% | [5] 9.2% | [6] -5.4%

CCCCCCC(=O)N1CC(C)OC(C)C1 (stereo not given)
inactive: [1] 0.6% | [2] -6.4% | [3] 2.4% | [4] 0.1% | [5] -14.7% | [6] 4.8%

O=C(NCCc1c(-c2ccccc2)[nH]c2ccccc12)C1CCCCC1
inactive: [1] -10.6% | [2] 17.9% | [3] 32.6% | [4] -6.1% | [5] 30.9% | [6] -2.3%

COC1OC(=O)c2cccc3cccc1c23 (stereo not given)
inactive: [1] -9.3% | [2] -14.8% | [3] -8.2% | [4] -7.5% | [5] -2.4% | [6] -18.7%

CC1c2ccccc2-c2ccccc2N1C(=O)c1cccc(C(=O)N2c3ccccc3-c3ccccc3C2C)n1 (stereo not given)
inactive: [1] 26.3% | [2] 11.6% | [3] -6.75% | [4] -1.9% | [5] -2.1% | [6] 18.1%

N#CS[C@@H]1CCC[C@H]1O
inactive: [1] -0.85% | [2] -6.25% | [3] -18.5% | [4] -18% | [5] 1.65% | [6] -20.1%

CC1(C(=O)O)C(=O)Oc2c1c1ccccc1c1ccccc21 (stereo not given)
inactive: [1] 15.3% | [2] 10.7% | [3] 0.75% | [4] 10.8% | [5] 16.3% | [6] 27.5%
